50 compounds from ChEMBL document CHEMBL3988442, “University of Dundee, Small-Polar-MMV Screening Library” (2021) can be followed below.

Out of some 69,000 compounds screened, about 1,000 (1.4%) showed an effect of 50% or more. The sample as a whole holds a higher share of strong results than the screen did.

This test deals with Leishmania donovani. The experiment in a line: Leishmania intramacrophage assay. The class given is functional, organism-based. More on the design: scale not given: in the data most compounds retested in dose-response had high values.

Turning to `COc1ccc(CC(=O)N2CCC(c3n[nH]c(C4CC4)n3)CC2)cc1`, the “Percent Effect” value (30.3 µM, […]) worked out at 20.62%.
On the same count and under the same terms, under `Cc1cnc(N2CC[C@@H]3O[C@@H](COCC(=O)N(C)C)CC[C@@H]32)nc1.O=C(O)C(F)(F)F` stands 58.41%.
The same measure, in the same setting: under `Cc1c(C)n(Cc2ccncc2)c2nc3c(c(N)c12)CCCCCC3` stands 6.52%; under `Cc1cc(Nc2ncccn2)nc(C2CCCN(CCO)C2)n1` (stereo not given), 24.35%.
As to `Cl.O=C(Nc1cc(C(F)(F)F)c[nH]c1=O)C1CCCCN1` (stereo not given), the “Percent Effect” value (30.3 µM, […]) was 10.48%.
The same measure, in the same setting: under `COc1cccc(OC)c1C(=O)N1C[C@@H](CN(C)C)[C@@H](CO)C1` stands -22.82%.
With `O=C(O)C(F)(F)F.O=C(c1ccccc1)N1CCCC2(CCN2Cc2cccc(F)c2)C1` (stereo not given), under “30.3 µM, […]”, the “Percent Effect” value amounted to 54.88%.
On the same count and under the same terms, under `CC(C)c1nc(C(=O)N2C[C@H]3CC[C@@H]2CN(C2CCOCC2)C3)cs1` stands 12.76%; under `CCCC(C(=O)NC1CCN(S(C)(=O)=O)CC1)n1cccc1` (stereo not given), 18.03%.
`Cc1oncc1C(=O)N1CCC2(CCN(Cc3ccccn3)C2=O)C1` (stereo not given): the “Percent Effect” value (30 µM, 30.03 µM) is -19.39%.
On the same count and under the same terms, under `CNc1cc(CNC(=O)c2ccccc2)nc(-c2ccncc2)n1` stands 35.29%.
Consider `O=C(O)C(F)(F)F.O=C(c1ccnnc1)N1CCN2C[C@H](Oc3cccc(F)c3)C[C@H]2C1`, for which the “Percent Effect” value (30 µM, 30.03 µM) was 5.462%.
Take `CCc1nncn1CCNC(=O)Nc1ccc(OC)c(C)c1`: the “Percent Effect” value (30.3 µM, […]) is listed as 5.132%.
Same read-out and setting: under `CN(C)c1ccc(C(=O)N2CCC(c3cc4ncccc4[nH]3)CC2)cc1` stands -1.505%; under `Cc1cccc(CN2CCc3ncnc(N4CCN(C)CC4)c3CC2)n1.O=C(O)C(F)(F)F.O=C(O)C(F)(F)F`, 55.42%.
The same measure, in the same setting: under `CCCN(CCOC)C(=O)c1cc(Cn2c(C)nc3ccccc32)[nH]n1` stands 37.64%.
Still for that read-out and setting: under `CC(=O)N1C[C@H]2C3(CCN(S(C)(=O)=O)CC3)CC[C@@]2(C(=O)N(C)C)C1` stands -12.02%.
Turning to `c1nc(CCNc2nc(C3CC3)nc3c2CCNCC3)c[nH]1`, under “30.3 µM, […]”, the “Percent Effect” value is given as 9.64%.
`Cc1ccccc1CC(=O)N(C)C1CCCC1`: where the note is “30 µM, 30.03 µM”, the “Percent Effect” value came out at -4.753%.
With `Cc1nccn1CCN(C)c1nc(-c2cccnc2)nc2c1CCNC2`, under “30.3 µM, […]”, the “Percent Effect” value was 20.05%.
Regarding `CNC(=O)CN1CCC(OCc2ccc(Cl)c(Cl)c2)CC1`, the “Percent Effect” value (30.3 µM, […]) worked out at 23.39%.
With `CO[C@H]1[C@@H]2CC[C@H]1CN(c1nc(C)nc3sccc13)C2`, the “Percent Effect” value (30.3 µM, […]) came to 56.76%.
For the compound `O=C(c1ccc(-c2ccc(O)nc2)s1)N1CCCCCC1`, the “Percent Effect” value (30.3 µM, […]) was 19.86%.
Still for that read-out and setting: under `c1ccc(OCCCNCc2cccs2)nc1` stands 58.66%.
Same read-out and setting: under `CC(C)Nc1cccc(C(=O)NCC(O)c2cccc(F)c2)c1` (stereo not given) stands 8.412%.
For the compound `CC(CNc1cncc(-n2cccn2)n1)N(C)c1ccccc1` (stereo not given), the “Percent Effect” value (30 µM, 30.03 µM) is on record as 31.44%.
With `Fc1cccc(-c2cccc(N3CCC(NC4CCCOC4)CC3)c2)c1` (stereo not given), the “Percent Effect” value (30.3 µM, […]) is 98.85%.
On the same count and under the same terms, under `CNc1nc(C(=O)N2C[C@H]3CC[C@@H]2CN(C2CCOCC2)C3)cs1` stands 4.94%; under `CS(=O)(=O)NC[C@]12COC[C@H]1CN(CCc1ccccc1)C2.O=C(O)C(F)(F)F`, 17.9%.
With `CS(=O)(=O)NC[C@]12COC[C@H]1CN(CC1CCCC1)C2.O=C(O)C(F)(F)F`, the “Percent Effect” value (30 µM, 30.03 µM) is -6.018%.
For the compound `CS(=O)(=O)NC[C@]12COC[C@H]1CN(CC1CCC1)C2.O=C(O)C(F)(F)F`, under “30.3 µM, […]”, the “Percent Effect” value is listed as 80.19%.
`O=C(Nc1cnccn1)[C@H]1CC[C@@H]2[C@@H](CCN2Cc2ccccn2)O1.O=C(O)C(F)(F)F`: the “Percent Effect” value (30.3 µM, […]) was found to be 28.13%.
On the same count and under the same terms, under `CC(O)CCN(C)C(=O)Nc1cccc(F)c1` (stereo not given) stands 1.493%; under `Cl.Clc1cccnc1OC1CCNCC1`, 14.95%; under `Cl.Clc1ccccc1CN1CCc2nc(C3CCNCC3)ncc2C1`, 3.749%.
For `Clc1ccccc1C1(c2ccnc(C3CC3)n2)CCNCC1`, the “Percent Effect” value (30.3 µM, […]) came out at 94.79%.
Regarding `Clc1ccccc1C1(c2ccnc(C3CCCC3)n2)CCNCC1`, the “Percent Effect” value (30.3 µM, […]) worked out at 99.4%.
Turning to `OC1(CN2CCC(Cc3ncccn3)CC2)CCOCC1`, where the note is “30.3 µM, […]”, the “Percent Effect” value stood at 5.693%.
Regarding `Clc1ccccc1C1(c2ccnc(CC3CC3)n2)CCNCC1`, the “Percent Effect” value (30 µM, 30.03 µM) is recorded as 93.39%.
Take `Cl.Clc1ccccc1CN1CCc2nc(C3CCCNC3)ncc2C1` (stereo not given): the “Percent Effect” value (30.3 µM, […]) is listed as 6.249%.
Same read-out and setting: under `c1ccc2ncc(CC3CCNCC3)cc2c1` stands -17.37%.
On the same count and under the same terms, under `Cl.Cl.c1ccc2c(c1)C(NC1CCCC1)CC21CCNCC1` (stereo not given) stands 32.48%; under `Cn1cc(-c2cnc(N3CCOCC3)nc2)cc1C(=O)N1CCCC1`, 13.22%.
As to `O=C(NCc1ccccc1-n1cccn1)N1CCC(N2CCCC2)C1` (stereo not given), the “Percent Effect” value (30 µM) stood at 13.6%.
`O=S(=O)(NC1=NCN(CCc2ccccc2)CN1)c1ccc(F)cc1`: for the setting “30.3 µM, […]”, the “Percent Effect” value was 1.728%.
In the case of `CCc1cc(C(=O)N2CCC(C3CCN(c4ncccn4)CC3)C2)on1` (stereo not given), the “Percent Effect” value (30.3 µM, […]) is reported as 4.034%.
Same read-out and setting: under `Cc1nc(NCCc2ccccc2)cc(C(=O)N2CCOCC2)n1` stands 21.35%; under `CCn1c(-c2ccccc2)nn(CC(=O)NCCc2c[nH]cn2)c1=O`, 22.36%.
In the case of `Cc1cc(=O)c(C(=O)N(C)Cc2ccc(Cl)c(F)c2)c[nH]1`, under “30.3 µM, […]”, the “Percent Effect” value was 24.44%.
Take `Cc1cnn(C2CCCN(C(=O)c3cn4ccccc4n3)C2)c1` (stereo not given): the “Percent Effect” value (30 µM) is listed as -3.479%.
